Results on 46 compounds are retold here after article PMC4336329 (PLoS ONE, 2015).

The campaign covered roughly 310,000 compounds. About 14,000 (4.5%) showed an effect of 50% or more. Effects have a minus sign here. Only a selection was taken, and strong results are over-represented in it overall.
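Further: peak tail current of the secondary pulse compared with the same well before compound.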

Sequence of human ether-à-go-go-related gene (hERG) potassium channel (Q12809 whole entry, looked up): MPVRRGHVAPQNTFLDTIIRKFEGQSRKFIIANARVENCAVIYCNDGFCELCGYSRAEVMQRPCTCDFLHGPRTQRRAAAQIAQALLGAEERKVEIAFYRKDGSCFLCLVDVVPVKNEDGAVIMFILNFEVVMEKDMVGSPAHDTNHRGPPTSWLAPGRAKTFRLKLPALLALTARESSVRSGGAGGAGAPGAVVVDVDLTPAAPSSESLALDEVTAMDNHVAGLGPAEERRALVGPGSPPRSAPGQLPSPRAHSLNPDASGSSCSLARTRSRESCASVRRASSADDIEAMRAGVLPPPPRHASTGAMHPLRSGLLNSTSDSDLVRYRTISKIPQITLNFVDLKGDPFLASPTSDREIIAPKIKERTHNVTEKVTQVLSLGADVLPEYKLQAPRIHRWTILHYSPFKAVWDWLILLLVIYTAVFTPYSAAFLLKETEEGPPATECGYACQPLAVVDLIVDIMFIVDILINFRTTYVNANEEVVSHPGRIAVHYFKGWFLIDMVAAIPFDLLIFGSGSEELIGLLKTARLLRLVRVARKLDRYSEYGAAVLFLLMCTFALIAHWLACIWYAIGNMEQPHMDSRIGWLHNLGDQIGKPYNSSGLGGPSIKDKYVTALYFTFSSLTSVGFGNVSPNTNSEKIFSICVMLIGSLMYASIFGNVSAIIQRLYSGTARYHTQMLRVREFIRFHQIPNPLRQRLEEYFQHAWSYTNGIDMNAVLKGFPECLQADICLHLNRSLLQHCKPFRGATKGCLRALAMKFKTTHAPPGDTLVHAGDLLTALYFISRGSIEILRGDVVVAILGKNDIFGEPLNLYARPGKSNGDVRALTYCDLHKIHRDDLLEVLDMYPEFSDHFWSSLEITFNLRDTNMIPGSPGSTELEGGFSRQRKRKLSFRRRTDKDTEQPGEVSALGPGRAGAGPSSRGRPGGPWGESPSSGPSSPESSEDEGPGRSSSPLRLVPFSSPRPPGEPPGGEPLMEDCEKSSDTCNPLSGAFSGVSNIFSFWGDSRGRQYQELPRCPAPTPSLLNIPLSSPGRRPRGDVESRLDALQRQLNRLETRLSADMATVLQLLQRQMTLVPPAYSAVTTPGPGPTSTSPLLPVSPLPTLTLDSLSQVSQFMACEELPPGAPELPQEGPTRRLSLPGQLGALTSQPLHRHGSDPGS

The assay addresses human ether-à-go-go-related gene (hERG) potassium channel (human, UniProt Q12809). In words: primary screen, population patch clamp on CHO cells stably expressing hERG; higher = less effect of the substance.
Consider `O=C(CN1CCOCC1)Nc1ccc(N2CCN(c3ccccc3)CC2)c(F)c1`, for which the “hERG current change (%, negative = inhibition) at 10uM” value was 2.59%.

For the compound `CN(CC(=O)Nc1ccc(Cl)c(C(F)(F)F)c1)C(=O)CCN1C(=O)C2CCCCC2C1=O` (stereo not shown), the “hERG current change (%, negative = inhibition) at 10uM” value is -50.2%.

Take `Cc1cc(C)nc(SCC(=O)Nc2ccc(S(=O)(=O)N3CCCCC3)cc2)n1`: the “hERG current change (%, negative = inhibition) at 10uM” value is recorded as -61.3%.

Turning to `CCOC(=O)N1CCN(Cc2nc(N)nc(Nc3ccc(Cl)cc3)n2)CC1`, the “hERG current change (%, negative = inhibition) at 10uM” value is on record as -72.4%.

In the case of `O=C1CC2(CCN(C(=O)c3ccc(Cl)cc3)CC2)Oc2ccccc21`, the “hERG current change (%, negative = inhibition) at 10uM” value was -87.8%.

As to `CCCn1c(SCC(=O)Nc2cccc(C(=O)OC)c2)nnc1-c1cccnc1`, the “hERG current change (%, negative = inhibition) at 10uM” value was -42%.

With `CCCCN(C(=O)CSc1nnnn1C)C1CCS(=O)(=O)C1` (stereo not shown), the “hERG current change (%, negative = inhibition) at 10uM” value is -28.1%.

In the case of `O=C(CCC1CCCCC1)NCc1ccccn1`, the “hERG current change (%, negative = inhibition) at 10uM” value was -10.8%.

As to `Cc1ccc(C(=O)OCC(=O)N(C)c2ccccc2)cc1C`, the “hERG current change (%, negative = inhibition) at 10uM” value came to -9.59%.

With `CCOC(=O)/C(C)=N/NC(=O)c1cccc([N+](=O)[O-])c1`, the “hERG current change (%, negative = inhibition) at 10uM” value is 7.04%.

Consider `C=CCN1C(=O)c2ccc(C(=O)N3CCN(S(=O)(=O)c4cccc(Cl)c4)CC3)cc2C1=O`, for which the “hERG current change (%, negative = inhibition) at 10uM” value worked out at -14.8%.

In the case of `CCNC(=O)NC(=O)C(C)N1C(=O)NC(c2ccccc2)(c2ccccc2)C1=O` (stereo not shown), the “hERG current change (%, negative = inhibition) at 10uM” value is listed as -43.6%.

As to `S=c1[nH]nc(-c2ccco2)n1/N=C/c1c(Cl)cccc1Cl`, the “hERG current change (%, negative = inhibition) at 10uM” value is recorded as -10.9%.

Consider `C=CCn1c(SCc2ccc(OC)cc2)nnc1-c1cccnc1`, for which the “hERG current change (%, negative = inhibition) at 10uM” value came out at -26.9%.

In the case of `CCOc1ccc(CN2CCN(Cc3cccn3-c3ncccn3)CC2CCO)cc1` (stereo not shown), the “hERG current change (%, negative = inhibition) at 10uM” value is recorded as -78.3%.

As to `O=C(/C=C/c1ccc(OCCCF)cc1)N1CCOCC1`, the “hERG current change (%, negative = inhibition) at 10uM” value is reported as 1.61%.

Take `CCOC(=O)c1[nH]c2cc(OC)c(OC)cc2c1NC(=O)c1ccc2c(c1)OCO2`: the “hERG current change (%, negative = inhibition) at 10uM” value is reported as -4.45%.

In the case of `COc1cc(NC(=O)C2CCN(c3cnccn3)CC2)cc(OC)c1OC`, the “hERG current change (%, negative = inhibition) at 10uM” value is listed as 19.5%.

Regarding `O=C(N/C(=C\c1ccco1)C(=O)N1CCCC1)c1ccccc1`, the “hERG current change (%, negative = inhibition) at 10uM” value is recorded as 1.23%.

As to `Cc1cc(C)cc(NC(=O)CCn2ccnc2)c1`, the “hERG current change (%, negative = inhibition) at 10uM” value is 3.41%.

As for `O=C(NCc1cccnc1)c1cc(Sc2ccccc2Cl)nc2ccccc12`, the “hERG current change (%, negative = inhibition) at 10uM” value was -5.45%.

For `O=C(NC1CCCCC1)C1CCN(c2nccs2)CC1`, the “hERG current change (%, negative = inhibition) at 10uM” value is reported as 4.43%.

Regarding `CC1(C)CC2(CCO1)OC(=O)CC2C(=O)Nc1ccccc1Cl` (stereo not shown), the “hERG current change (%, negative = inhibition) at 10uM” value stood at 1.54%.

Turning to `CC12CC[C@H]3[C@@H](CCC4(O)C[C@H](O)CCC34/C=N/NC(=O)c3ccccc3Cl)C1(O)CCC2C1=CC(=O)OC1` (stereo partly shown), the “hERG current change (%, negative = inhibition) at 10uM” value stood at 9.69%.

`Cn1cc(CN2CCN(c3ncccn3)CC2)c(-c2cccc(Cl)c2)n1`: the “hERG current change (%, negative = inhibition) at 10uM” value is -20.5%.

`Cc1cc(NC(=O)CCC(=O)N(CC(=O)NC2CCCC2)c2cccc(F)c2)no1`: the “hERG current change (%, negative = inhibition) at 10uM” value is -3.17%.

`O=C(O)c1ccc2c(c1)OCCO2`: the “hERG current change (%, negative = inhibition) at 10uM” value was 3.19%.

Take `O=C(CSc1ncnc2ccccc12)NCc1ccc2c(c1)OCO2`: the “hERG current change (%, negative = inhibition) at 10uM” value is -16.9%.

On to `O=C(C1=C[C@@H](c2ccc3c(c2)OCO3)C[C@@H](OCCCCO)O1)N1CCOCC1`, for which the “hERG current change (%, negative = inhibition) at 10uM” value was 7.64%.

Take `CC1CCCN(CCOc2ccc(Br)cc2)C1` (stereo not shown): the “hERG current change (%, negative = inhibition) at 10uM” value was -51.3%.

Consider `COc1ccc(-c2nnc(SCc3nc4ccccc4s3)n2C(C)C)cc1`, for which the “hERG current change (%, negative = inhibition) at 10uM” value is recorded as -67.7%.

In the case of `Cc1cc(C)c2c(=O)[nH]n(C(C)C)c2n1`, the “hERG current change (%, negative = inhibition) at 10uM” value is given as 7.27%.

For `CCOc1cccc(CN2CCC(N3CCC(C(=O)NCC4CCCO4)CC3)CC2)c1` (stereo not shown), the “hERG current change (%, negative = inhibition) at 10uM” value is -10.5%.

On to `COc1ccc(C(=O)NC2CC2)cc1OC1CCN(Cc2ccccc2O)CC1`, for which the “hERG current change (%, negative = inhibition) at 10uM” value was -102%.

`Cc1cccc2cc(CN(Cc3cccnc3)C(=O)c3cccs3)c3nnnn3c12`: the “hERG current change (%, negative = inhibition) at 10uM” value is listed as 26.1%.

Regarding `CCOc1ccccc1-n1c(=O)c2ccccc2c2ccccc2c1=O`, the “hERG current change (%, negative = inhibition) at 10uM” value is listed as -6.99%.

As for `O=C(NC(=S)NCc1ccccc1)c1ccc2c(c1)OCO2`, the “hERG current change (%, negative = inhibition) at 10uM” value came out at -8.81%.

As to `COc1ccc(Cl)cc1NC(=O)COC(=O)CCCC1=NS(=O)(=O)c2ccccc2N1`, the “hERG current change (%, negative = inhibition) at 10uM” value is listed as 21.4%.

`O=C(Nc1ccccc1N1CCCCC1)c1cc(S(=O)(=O)N2CCOCC2)ccc1Cl`: the “hERG current change (%, negative = inhibition) at 10uM” value is reported as -4.01%.

`Cl.OC(CN1CCCCCC1)CN(c1ccccc1)c1ccccc1` (stereo not shown): the “hERG current change (%, negative = inhibition) at 10uM” value is on record as -71.8%.

As for `CC(C)(C)c1ccc(C(=O)NNC(=O)c2ccncc2)cc1`, the “hERG current change (%, negative = inhibition) at 10uM” value was 15.5%.

Turning to `CCCC(=O)NC(=S)Nc1cccc(Cl)c1N1CCCCC1`, the “hERG current change (%, negative = inhibition) at 10uM” value is 14.1%.

As to `O=C(NCC1CCCO1)C1CCN(C2CCN(C(=O)CC3CCCC3)CC2)CC1` (stereo not shown), the “hERG current change (%, negative = inhibition) at 10uM” value amounted to -10%.

Consider `CCOc1cc2c(cc1OC)C(NC(=O)C(F)(F)F)CC2=O` (stereo not shown), for which the “hERG current change (%, negative = inhibition) at 10uM” value was -0.243%.

Take `COc1ccc(C(=O)c2c3ccc(OC)cc3[n+]([O-])n2Cc2ccc(C(N)=O)cc2)cc1`: the “hERG current change (%, negative = inhibition) at 10uM” value is recorded as -42%.

Regarding `CCOC(=O)c1ccc(Nc2c(OCC)c(=O)c2=O)cc1`, the “hERG current change (%, negative = inhibition) at 10uM” value was -15.4%.
